PubChem BioAssay
Activity calls are given as the source filed them. Unless noted, how the calls were made is not given here.

What was measured:
[1] = compound effects on lung adenocarcinoma cell viability – A549, calcein-AM fluorescence, 48 h, basal, profiling panel (AID 1162); settings: higher = more signal; further: test concentration not given here
[2] = compound effects on differentiated 3T3-L1 adipocyte viability – cell-based, 3T3-L1 adipocytes, calcein-AM fluorescence, 48 h, basal, profiling panel (AID 1163); settings: 3T3-L1 adipocytes viability, higher = more signal; further: test concentration not given here
[3] = compound effects on hepatocellular carcinoma cell viability – HepG2, calcein-AM fluorescence, 48 h, basal, profiling panel (AID 1164); settings: higher = more signal; further: test concentration not given here
[4] = compound effects on multiple myeloma cell viability – MM1S, calcein-AM fluorescence, 48 h, basal, profiling panel (AID 1165); settings: higher = more signal;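 further: viability of MM1S multiple myeloma cells under basal unstimulated conditions; test concentration not given here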
[5] = calcein-AM signal in unstimulated myeloma cells – cell-based, calcein-AM fluorescence, 48 h, PK04 Diversity Set, profiling panel (AID 1166); settings: RPMI8226 myeloma viability, higher = more signal;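 further: cells grown under basal conditions without added stimulus; test concentration not given here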
[6] = JC-1 mitochondrial signal, unstimulated HepG2 cells – cell-based, JC-1 fluorescence, 24 h, 100 nL compound, profiling panel (AID 1167); settings: HepG2 mitochondrial potential, higher = more signal; further: test concentration not given here
[7] = JC-1 mitochondrial signal, unstimulated adipocytes – cell-based, JC-1 fluorescence, 3T3-L1 adipocytes, 24 h, 100 nL compound, profiling panel (AID 1168); settings: JC-1 mitochondrial fluorescence, higher = more signal, called active from +8 up or from −8 down; further: test concentration not given here
[8] = JC-1 mitochondrial signal, unstimulated myeloma cells – cell-based, JC-1 fluorescence, RPMI8226, 24 h, 100 nL compound, profiling panel (AID 1169); settings: JC-1 mitochondrial potential fluorescence, higher = more signal; further: test concentration not given here
[9] = JC-1 mitochondrial signal, unstimulated MM1S myeloma – cell-based, JC-1 fluorescence, 24 h, 100 nL compound, profiling panel (AID 1170); settings: MM1S mitochondrial potential, higher = more signal; further: test concentration not given here
[10] = resazurin metabolic signal in A549 cells – cell-based, resazurin fluorescence, 24 h, PK04 Diversity Set, profiling panel (AID 1171); settings: A549 viability, higher = more signal, called active from +8 up or from −8 down; further: test concentration not given here
[11] = resazurin metabolic signal in HepG2 cells – cell-based, resazurin fluorescence, 24 h, PK04 Diversity Set, profiling panel (AID 1172); settings: HepG2 viability, higher = more signal; further: test concentration not given here
[12] = budding yeast growth changes without added modifier – OD600, strain BY4716, 24 h, basal condition, primary screen (AID 1173); settings: S. cerevisiae BY4716 growth, OD600, 24 h; higher = more signal, called active from +8 up or from −8 down
[13] = viability profiling in MM1S myeloma cells – cell-based, resazurin fluorescence, basal, 24 h, PK04 Diversity Set, profiling panel (AID 1174); settings: higher = more signal, called active from +8 up or from −8 down; further: test concentration not given here
[14] = target: Dihydroorotate dehydrogenase (quinone), mitochondrial (Plasmodium falciparum (isolate 3D7)) (UniProt Q08210); assay: inhibition of P. falciparum DHODH – biochemical, C-terminal His tag, absorbance 600 nm, primary screen (AID 1175); settings: PfDHODH enzyme, DCIP absorbance 600 nm; higher = more signal, called active from +8 up or from −8 down;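 further: recombinant parasite enzyme with a five histidine tag at its C terminus; test concentration not given here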
Dihydroorotate dehydrogenase (quinone), mitochondrial (Plasmodium falciparum (isolate 3D7)), sequence (Q08210 whole entry, looked up): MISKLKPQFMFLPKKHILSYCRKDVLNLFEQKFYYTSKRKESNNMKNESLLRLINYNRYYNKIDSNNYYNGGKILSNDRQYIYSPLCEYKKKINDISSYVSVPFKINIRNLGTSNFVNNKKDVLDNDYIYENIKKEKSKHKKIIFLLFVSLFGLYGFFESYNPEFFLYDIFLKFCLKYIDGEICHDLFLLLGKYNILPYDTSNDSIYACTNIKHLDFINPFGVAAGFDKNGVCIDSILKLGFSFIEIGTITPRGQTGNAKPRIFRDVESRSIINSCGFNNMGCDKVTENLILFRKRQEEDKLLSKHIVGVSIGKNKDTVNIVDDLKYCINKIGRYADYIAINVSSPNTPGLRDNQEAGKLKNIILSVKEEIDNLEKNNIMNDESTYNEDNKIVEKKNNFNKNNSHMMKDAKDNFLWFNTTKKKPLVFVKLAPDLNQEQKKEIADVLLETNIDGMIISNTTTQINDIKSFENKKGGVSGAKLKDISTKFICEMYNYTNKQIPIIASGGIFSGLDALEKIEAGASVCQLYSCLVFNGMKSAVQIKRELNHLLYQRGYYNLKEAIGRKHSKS

[15] = inhibition of PAO1 biofilm formation – strain PAO1, LB-PBS medium, absorbance 600 nm, primary screen (AID 1176); further: test concentration not given here; settings: P. aeruginosa PAO1 growth/biofilm, A600, 12 h; higher = more signal
[16] = growth modulation of vineyard yeast isolate – strain RM11-1a, OD600, basal, 24 h, primary screen (AID 1177);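 further: cultures grown under basal conditions with no added stressor; test concentration not given here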; settings: S. cerevisiae RM11-1a growth, OD600, 24 h; higher = more signal, called active from +8 up or from −8 down
[17] = growth of efflux-deficient E. coli DRC39 – strain DRC39, OD650, 24 h, E. coli filamentation inducers, primary screen (AID 1178);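 further: growth measured as culture turbidity by optical density at 650 nm; test concentration not given here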; settings: E. coli DRC39 acrAB, higher = more signal, called active from +8 up or from −8 down
[18] = growth of efflux-deficient E. coli DRC39 – strain DRC39, OD650, 48 h, E. coli filamentation inducers, primary screen (AID 1179);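 further: screen aims at cell division blockers that make cells filament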; settings: E. coli DRC39 delta-acrAB growth, higher = more signal, called active from +8 up or from −8 down
[19] = viability profiling in RPMI8226 myeloma cells – cell-based, resazurin fluorescence, basal, 24 h, PK04 Diversity Set, profiling panel (AID 1180); settings: higher = more signal;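 further: RPMI8826 multiple myeloma cell line at 5000 cells per well; test concentration not given here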
[20] = target: E3 ubiquitin-protein ligase XIAP (Homo sapiens) (UniProt P98170); assay: small molecules binding XIAP protein – biophysical, small-molecule microarray, fluorescence 635 nm, primary screen (AID 1181); settings: higher = more signal;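 further: score merges 667 nm emission and signal to noise over triplicate slides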
E3 ubiquitin-protein ligase XIAP (Homo sapiens), sequence (P98170 whole entry, looked up): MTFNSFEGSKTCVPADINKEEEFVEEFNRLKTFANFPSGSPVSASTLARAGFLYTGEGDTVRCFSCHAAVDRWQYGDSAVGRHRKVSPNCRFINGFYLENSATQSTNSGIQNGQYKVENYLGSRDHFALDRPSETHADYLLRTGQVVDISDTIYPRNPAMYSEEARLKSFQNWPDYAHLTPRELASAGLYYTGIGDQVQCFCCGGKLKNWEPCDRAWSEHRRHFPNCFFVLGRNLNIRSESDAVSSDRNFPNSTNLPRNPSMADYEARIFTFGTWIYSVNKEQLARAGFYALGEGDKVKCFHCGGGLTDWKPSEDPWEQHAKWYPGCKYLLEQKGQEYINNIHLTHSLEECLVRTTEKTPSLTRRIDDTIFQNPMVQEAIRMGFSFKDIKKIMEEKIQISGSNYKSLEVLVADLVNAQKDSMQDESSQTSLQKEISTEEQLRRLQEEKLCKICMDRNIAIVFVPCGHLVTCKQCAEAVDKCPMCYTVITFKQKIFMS

## COc1ccc(C(O)C2C=CC3C(=O)N(c4ccccc4)C(=O)C3N2Nc2ccccc2)cc1 (stereo not given)
[1]
  z-score: -0.0572
[2]
  z-score: -0.936
[3]
  z-score: 0.204
[4]
  z-score: 0.254
[5]
  z-score: 0.0459
[6]
  z-score: -1.2
[7]
  z-score: -0.233 (inactive)
[8]
  z-score: -0.402
[9]
  z-score: -0.626
[10]
  z-score: 0.117 (inactive)
[11]
  z-score: -0.377
[12]
  z-score: -2.39 (inactive)
[13]
  z-score: -0.582 (inactive)
[14]
  composite z-score: 0.618 (inactive)
[15]
  z-score: 0.571 (inactive)
[16]
  z-score: -0.0179 (inactive)
[17]
  z-score: -0.519 (inactive)
[18]
  z-score: -0.43 (inactive)
[19]
  z-score: -0.841
[20]
  composite z-score: 0.438

## C=CCC(OC(C)=O)[C@@H]1[C@@H](N(Cc2cccc3ccccc23)C(=O)c2ccc(-c3ccccc3)cc2)c2cc(OCCCO)ccc2N1C(=O)c1ccc(-c2ccccc2)cc1 (stereo not given in full)
[1]
  z-score: 0.512
[2]
  z-score: 0.842
[3]
  z-score: 0.515
[4]
  z-score: -0.484
[5]
  z-score: 0.294
[6]
  z-score: 0.78
[7]
  z-score: -1.97 (inactive)
[8]
  z-score: 0.603
[9]
  z-score: 0.0821
[10]
  z-score: 0.654 (inactive)
[11]
  z-score: -0.132
[12]
  z-score: -0.166 (inactive)
[13]
  z-score: 0.116 (inactive)
[14]
  composite z-score: -0.948 (inactive)
[15]
  z-score: 0.055 (inactive)
[16]
  z-score: -0.929 (inactive)
[17]
  z-score: -0.277 (inactive)
[18]
  z-score: -0.228 (inactive)
[19]
  z-score: 0.0263
[20]
  composite z-score: -0.114

## COc1cc(NN2C(C(O)c3cc(OC)c(OC)c(OC)c3)C=CC3C(=O)N(c4ccccc4)C(=O)C32)cc(OC)c1OC (stereo not given)
[1]
  z-score: -0.94
[2]
  z-score: 0.641
[3]
  z-score: -0.455
[4]
  z-score: -0.881
[5]
  z-score: -0.373
[6]
  z-score: -0.132
[7]
  z-score: -0.768 (inactive)
[8]
  z-score: -0.286
[9]
  z-score: -0.755
[10]
  z-score: -1.11 (inactive)
[11]
  z-score: -1.95
[12]
  z-score: 0.585 (inactive)
[13]
  z-score: -1.19 (inactive)
[14]
  composite z-score: -1.42 (inactive)
[15]
  z-score: 0.366 (inactive)
[16]
  z-score: -0.147 (inactive)
[17]
  z-score: -0.585 (inactive)
[18]
  z-score: -0.511 (inactive)
[19]
  z-score: -1.71
[20]
  composite z-score: 0.074

## CCOC(=O)C1=C[C@@H](C(C)(C)C)N(S(=O)(=O)c2ccc(C)cc2)[C@H]1c1ccccc1
[1]
  z-score: -1.42
[2]
  z-score: -0.396
[3]
  z-score: -2.27
[4]
  z-score: -2.95
[5]
  z-score: -3.35
[6]
  z-score: 3.49
[7]
  z-score: -0.243 (inactive)
[8]
  z-score: -0.966
[9]
  z-score: -0.75
[10]
  z-score: 1.62 (inactive)
[11]
  z-score: -0.159
[12]
  z-score: 1.53 (inactive)
[13]
  z-score: -0.562 (inactive)
[14]
  composite z-score: -0.294 (inactive)
[15]
  z-score: 0.0083 (inactive)
[16]
  z-score: 1.59 (inactive)
[17]
  z-score: 0.128 (inactive)
[18]
  z-score: -0.0515 (inactive)
[19]
  z-score: -1.11
[20]
  composite z-score: -0.162

## C=C(/C(=C/C[C@@H](OC(C)=O)c1ccc(OCCO)cc1)c1cc(C(=O)OC)ccc1OC)C(C)C
[1]
  z-score: 0.679
[2]
  z-score: -0.345
[3]
  z-score: 0.747
[4]
  z-score: -1.83
[5]
  z-score: -0.385
[6]
  z-score: 0.149
[7]
  z-score: -0.852 (inactive)
[8]
  z-score: -0.799
[9]
  z-score: -0.8
[10]
  z-score: 0.627 (inactive)
[11]
  z-score: -0.459
[12]
  z-score: -0.0855 (inactive)
[13]
  z-score: -0.53 (inactive)
[14]
  composite z-score: -5.7 (inactive)
[15]
  z-score: 0.437 (inactive)
[16]
  z-score: 0.492 (inactive)
[17]
  z-score: -0.0333 (inactive)
[18]
  z-score: 0.0954 (inactive)
[19]
  z-score: -0.161
[20]
  composite z-score: 0.0546

## C=C(COC)C(=O)CC[C@@H](OC(=O)c1cccnc1)c1ccccc1OCCO
[1]
  z-score: -0.0755
[2]
  z-score: 0.46
[3]
  z-score: -1.16
[4]
  z-score: -3.38
[5]
  z-score: -3.82
[6]
  z-score: -0.758
[7]
  z-score: 1.08 (inactive)
[8]
  z-score: -0.67
[9]
  z-score: -2.43
[10]
  z-score: 0.1 (inactive)
[11]
  z-score: -0.956
[12]
  z-score: -0.585 (inactive)
[13]
  z-score: -3.09 (inactive)
[14]
  composite z-score: -0.4 (inactive)
[15]
  z-score: 0.519 (inactive)
[16]
  z-score: -0.0421 (inactive)
[17]
  z-score: 0.325 (inactive)
[18]
  z-score: 0.206 (inactive)
[19]
  z-score: -3.63
[20]
  composite z-score: -0.0663

## COc1cc(NN2C(C(O)C3CCCCC3)C=CC3C(=O)N(C)C(=O)C32)cc(OC)c1OC (stereo not given)
[1]
  z-score: -0.536
[2]
  z-score: -0.0026
[3]
  z-score: -0.848
[4]
  z-score: -0.197
[5]
  z-score: 0.436
[6]
  z-score: -0.326
[7]
  z-score: -0.657 (inactive)
[8]
  z-score: 0.316
[9]
  z-score: 0.144
[10]
  z-score: -0.825 (inactive)
[11]
  z-score: -0.721
[12]
  z-score: 1.28 (inactive)
[13]
  z-score: -1.43 (inactive)
[14]
  composite z-score: -0.187 (inactive)
[15]
  z-score: 0.462 (inactive)
[16]
  z-score: 0.668 (inactive)
[17]
  z-score: -0.276 (inactive)
[18]
  z-score: -0.498 (inactive)
[19]
  z-score: -1.35
[20]
  composite z-score: 0.279

## Cc1cccc([C@H]2C[C@H]3C(Br)=C[C@@H]2C(=O)[C@]32CO2)c1
[1]
  z-score: -0.798
[2]
  z-score: 0.0171
[3]
  z-score: -1.24
[4]
  z-score: -3.14
[5]
  z-score: -2.72
[6]
  z-score: -0.565
[7]
  z-score: 0.404 (inactive)
[8]
  z-score: -0.837
[9]
  z-score: -0.262
[10]
  z-score: -0.581 (inactive)
[11]
  z-score: -0.536
[12]
  z-score: -12.1 (active)
[13]
  z-score: -0.423 (inactive)
[14]
  composite z-score: 0.288 (inactive)
[15]
  z-score: 0.142 (inactive)
[16]
  z-score: 0.622 (inactive)
[17]
  z-score: 0.906 (inactive)
[18]
  z-score: -0.0628 (inactive)
[19]
  z-score: -0.332
[20]
  composite z-score: 0.172

## COC(=O)[C@@]1(Cc2ccccc2CN=[N+]=[N-])N=C(c2ccc(OCCCO)cc2)O[C@H]1c1ccccc1CN=[N+]=[N-]
[1]
  z-score: -3.82
[2]
  z-score: 0.522
[3]
  z-score: -5.01
[4]
  z-score: -3.56
[5]
  z-score: -3.89
[6]
  z-score: -0.86
[7]
  z-score: -1.38 (inactive)
[8]
  z-score: -1.07
[9]
  z-score: -2.09
[10]
  z-score: -2.82 (inactive)
[11]
  z-score: -1.67
[12]
  z-score: 1.66 (inactive)
[13]
  z-score: -4.85 (inactive)
[14]
  composite z-score: 2.46 (inactive)
[15]
  z-score: 2.8 (inactive)
[16]
  z-score: 2.88 (inactive)
[17]
  z-score: 1.53 (inactive)
[18]
  z-score: -0.47 (inactive)
[19]
  z-score: -4.32
[20]
  composite z-score: -0.113
